This is an account of results in PubChem BioAssay (Tox21).

A short description of experiment [1]: qHTS assay to identify aromatase inhibitors - cell viability counter screen (AID 743084;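 further: cells stimulated with testosterone during compound exposure; nearly all actives have a fitted effect of over 55% in size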; further: potency means the concentration at half of the fitted maximal effect). (In general: In qHTS, concentration-response curves come from the screen itself.)
Experiment [2] deals with Aryl hydrocarbon receptor (Homo sapiens) (UniProt P35869). Description: qHTS assay to identify small molecule that activate the aryl hydrocarbon receptor (AhR) signaling pathway (AID 743085). Further: nearly all actives have a fitted effect of over 15% in size. Further: potency means the concentration at half of the fitted maximal effect.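 On activation: HG2L7.5c1 human HepG2 liver cells with stably integrated DRE-driven firefly reporter; series mostly up to about 70 µM.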 The method in brief: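 HepG2 cells stably carrying a 20-DRE firefly luciferase reporter (HG2L7.5c1) treated with compound for 24 hr at 37C. Luciferase read by ONE-Glo luminescence, with CellTiter-Fluor viability read first.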
Aryl hydrocarbon receptor (Homo sapiens), sequence (P35869 whole entry, looked up): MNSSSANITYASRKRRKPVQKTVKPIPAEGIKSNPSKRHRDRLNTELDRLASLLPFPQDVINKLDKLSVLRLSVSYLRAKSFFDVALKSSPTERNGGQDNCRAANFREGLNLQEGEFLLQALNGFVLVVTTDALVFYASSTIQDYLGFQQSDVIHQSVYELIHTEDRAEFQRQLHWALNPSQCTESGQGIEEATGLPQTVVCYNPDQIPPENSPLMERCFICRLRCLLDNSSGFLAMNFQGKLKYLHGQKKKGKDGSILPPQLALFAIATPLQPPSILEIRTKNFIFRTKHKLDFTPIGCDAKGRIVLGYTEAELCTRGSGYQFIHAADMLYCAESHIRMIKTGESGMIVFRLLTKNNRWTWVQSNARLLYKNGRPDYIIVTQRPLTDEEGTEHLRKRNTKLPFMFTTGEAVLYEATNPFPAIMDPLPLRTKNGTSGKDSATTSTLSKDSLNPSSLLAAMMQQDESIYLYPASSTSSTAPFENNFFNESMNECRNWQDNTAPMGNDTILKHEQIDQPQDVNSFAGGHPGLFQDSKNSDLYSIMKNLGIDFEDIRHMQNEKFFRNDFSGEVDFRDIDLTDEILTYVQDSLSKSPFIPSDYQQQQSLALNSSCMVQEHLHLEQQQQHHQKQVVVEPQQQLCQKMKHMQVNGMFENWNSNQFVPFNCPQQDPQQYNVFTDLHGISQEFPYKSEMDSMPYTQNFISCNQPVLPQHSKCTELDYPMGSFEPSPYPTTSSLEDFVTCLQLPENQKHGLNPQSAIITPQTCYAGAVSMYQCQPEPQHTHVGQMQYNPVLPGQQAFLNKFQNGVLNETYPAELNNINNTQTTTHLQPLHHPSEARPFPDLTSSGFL

Experiment [3] can be described thus: qHTS assay to identify small molecule that activate the aryl hydrocarbon receptor (AhR) signaling pathway - cell viability counter screen (AID 743086). Further: nearly all actives have a fitted effect of over 45% in size. Further: potency means the concentration at half of the fitted maximal effect. The essentials:
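HepG2-AhR-luc (HG2L7.5c1) cells, 4000/well, treated 24 h at 37 C with compound; viability measured as CellTiter-Fluor fluorescence after 30 min in the same wells as the luciferase read.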

For experiment [4], the target named is Peroxisome proliferator-activated receptor gamma (Homo sapiens) (UniProt P37231). The experiment can be described thus: qHTS assay to identify small molecule agonists of the peroxisome proliferator-activated receptor gamma (PPARg) signaling pathway (AID 743094; active means well fitted activation curve with a large enough effect in the signal ratio in the repeat runs, not every such curve was filed as active; the % refers to the signal ratio). The essentials: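 Reporter activation was scored by fluorescence of cleaved LiveBLAzer B/G substrate (1 h, room temperature) in PPARg-bla HEK293H cells previously treated 17 h at 37C with DMSO-dissolved compounds.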
Peroxisome proliferator-activated receptor gamma (Homo sapiens), sequence (P37231 whole entry, looked up): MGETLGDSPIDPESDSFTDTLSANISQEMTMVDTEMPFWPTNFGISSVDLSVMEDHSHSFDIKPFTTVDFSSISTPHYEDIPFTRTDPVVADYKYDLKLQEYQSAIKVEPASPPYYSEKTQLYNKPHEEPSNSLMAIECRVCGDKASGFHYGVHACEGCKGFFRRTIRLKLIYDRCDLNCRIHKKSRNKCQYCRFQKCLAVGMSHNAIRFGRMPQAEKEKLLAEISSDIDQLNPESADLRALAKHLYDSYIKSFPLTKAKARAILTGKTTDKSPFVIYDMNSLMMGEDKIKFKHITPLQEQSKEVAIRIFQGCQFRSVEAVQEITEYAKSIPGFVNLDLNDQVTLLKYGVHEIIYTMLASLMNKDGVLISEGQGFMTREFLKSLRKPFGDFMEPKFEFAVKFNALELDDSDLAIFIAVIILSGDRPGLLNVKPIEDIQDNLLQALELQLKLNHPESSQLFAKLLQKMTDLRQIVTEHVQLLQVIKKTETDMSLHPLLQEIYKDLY

The target is the same in experiment [5]. Description: qHTS assay to identify small molecule antagonists of the peroxisome proliferator-activated receptor gamma (PPARg) signaling pathway (AID 743191; calls by dose curve; further: series mostly up to about 63 µM; nearly all actives have a fitted effect of over 30% in size). The essentials: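 GeneBLAzer PPARg UAS-bla HEK293H cells, 5 h post-plating, exposed to compounds 17 h at 37C. LiveBLAzer B/G FRET substrate added for 1 h at room temperature; beta-lactamase reporter read by fluorescence intensity.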

Experiment [6] can be described thus: qHTS assay to identify small molecule antagonists of the peroxisome proliferator-activated receptor gamma (PPARg) signaling pathway - cell viability counter screen (AID 743194). Further: nearly all actives have a fitted effect of over 55% in size. Further: potency means the concentration at half of the fitted maximal effect. The essentials:
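Cytotoxicity counter screen in PPARg-bla HEK293H cells, same wells as reporter assay. Compounds plus 50 nM rosiglitazone (final) for 17 h at 37 C, then viability read by CellTiter-Glo luminescence.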

A short description of experiment [7]: qHTS assay for small molecule agonists of the antioxidant response element (ARE) signaling pathway (AID 743202; active means well fitted activation curve with a large enough effect in the signal ratio in the repeat runs, not every such curve was filed as active; the % refers to the signal ratio; further: potency means the concentration at half of the fitted maximal effect). The essentials:
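HepG2 ARE-bla cells; 16 h treatment at 37 C; FRET-based beta-lactamase fluorescence read after 2 h substrate incubation at room temperature.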

The nature of experiment [8]: qHTS assay for small molecule agonists of the antioxidant response element (ARE) signaling pathway - cell viability counter screen (AID 743203; calls by dose curve; further: nearly all actives have a fitted effect of over 55% in size; further: potency means the concentration at half of the fitted maximal effect). The essentials:
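Viability counter screen: stably transfected ARE-bla HepG2 line, 16 hrs compound exposure at 37C/5% CO2, ATP-based CellTiter-Glo luminescence measured in the reporter wells.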

The nature of experiment [9]: qHTS assay for small molecule activators of the heat shock response signaling pathway - cell viability counter screen (AID 743209). Further: nearly all actives have a fitted effect of over 50% in size. The essentials:
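Viability of HSE-bla HeLa cells is measured with CellTiter-Glo in the wells already used for the reporter read. Compound exposure lasts 5 h at 37 C, and luminescence is read after 30 min at room temperature.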

Experiment [10] is described as follows: qHTS assay for small molecule activators of the heat shock response signaling pathway (AID 743210; active means well fitted activation curve with a large enough effect in the signal ratio in the repeat runs, with a control signal flat, not every such curve was filed as active; the % refers to the signal ratio;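 further: HeLa cells with beta-lactamase reporter driven by heat shock elements; series mostly up to about 63 µM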). The essentials: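 Following overnight attachment, HSE-bla HeLa cells received test compounds for 5 h at 37 C; beta-lactamase activity was then detected via FRET substrate fluorescence.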

Each structure is given as a SMILES string. “And” between values parts separate entries of the source, which are not always exact repeats. Equal entries are not always repeated. Results filed as inconclusive are left out. The source made the active and inactive calls. Unless noted, the call rests on the fitted dose curve; in most records, active means well fitted curve in the direction sought with a large enough effect in the repeat runs; inconclusive means weak or mixed curves; inactive means no such curve, though single readings can be large; an effect the other way counts as inactive or inconclusive.

For `CS(=O)(=O)c1ccc([C@@H](O)[C@@H](CO)NC(=O)C(Cl)Cl)cc1`, the Potency result in experiment [1], in experiment [2], in [3], in experiment [5], in experiment [6] and in [7] was “inactive” each time. Also, the Potency entry in experiment [8] and in experiment [9] was “inactive” each time. Also, the compound was called inactive in experiment [4] and in [10].

Consider `CC[Si](OC(C)=O)(OC(C)=O)OC(C)=O`, for which the Potency result in [1], in experiment [2], in experiment [3], in experiment [5], in experiment [6] and in experiment [7] was “inactive” throughout. Moreover, the Potency entry in experiment [8] is “inactive”. Moreover, the compound was called inactive in experiment [4] and in experiment [10].

In the case of `O=C1O[C@H](CO)[C@@H](O)[C@H](O)[C@H]1O`, the Potency result in experiment [1], in experiment [2], in experiment [3], in [5], in experiment [6] and in experiment [7] was “inactive” each time. The Potency entry in experiment [8] and in experiment [9] was “inactive” throughout. The compound was classed as inactive in experiment [4] and in experiment [10].

Regarding `C=CC(=O)OCCCCCCCC(C)C`, the Potency result in experiment [1], in experiment [2], in experiment [3], in [5], in experiment [6] and in [7] was “inactive” throughout. Further, the Potency result in experiment [8] and in [9] was “inactive” each time. The call in [4] and in experiment [10] was inactive.

In the case of `Nc1c(S(=O)(=O)O)cc(Br)c2c1C(=O)c1ccccc1C2=O`, the Potency was 34.4 µM (active) in [1]; 31.3 µM (active) and 30.6 µM (active) in [2]; 24.3 µM (active) in [3]; 27.9 µM (active) in experiment [7]. The result in [4] and in [10] was inactive. Further, the Potency result in experiment [5], in experiment [6] and in [8] was “inactive” each time.

Turning to `CCc1ccc(O)cc1`, the Potency entry in experiment [1], in experiment [2], in [3], in experiment [5], in experiment [6] and in experiment [7] was “inactive” in each case. The Potency entry in [8] is “inactive”. In addition, the result in [4] and in [10] was inactive.

Turning to `C[C@@H]1O[C@@H](OC[C@H]2O[C@@H](Oc3c(-c4ccc(O)c(O)c4)oc4cc(O)cc(O)c4c3=O)[C@H](O)[C@@H](O)[C@@H]2O)[C@H](O)[C@H](O)[C@H]1O`, the Potency result in experiment [1], in [2], in [3], in experiment [6] and in experiment [8] was “inactive” in each case. In experiment [10], the call was inactive.

Turning to `CC(C)NCC(O)COc1cccc2ccccc12` (stereo not given), the Potency entry in experiment [1], in experiment [2], in experiment [3], in [6], in experiment [8] and in experiment [9] was “inactive” in each case. The outcome in experiment [10] was inactive.

As to `CCCCC(CC)COC(=O)CCCCCCCC(=O)OCC(CC)CCCC` (stereo not given), the Potency result in experiment [3], in experiment [6], in experiment [7], in experiment [8] and in experiment [9] was “inactive” each time. In experiment [10], the result was inactive.

As for `O=[N+]([O-])c1cc(N(CCO)CCO)ccc1NCCO`, in [1], the Potency is 48.5 µM (active) and 61.1 µM (active). Besides, the Potency result in [2], in experiment [7] and in [8] was “inactive” throughout. Besides, in experiment [10], the compound was called inactive.

Take `CNC[C@H](O)[C@@H](O)[C@H](O)[C@H](O)CO`: the Potency entry in experiment [3], in [6], in [7], in experiment [8] and in [9] was “inactive” each time. Further, in experiment [10], the call was inactive.

Regarding `CC(=O)[C@@]1(O)CC[C@H]2[C@@H]3CCC4=CC(=O)CC[C@]4(C)[C@H]3CC[C@@]21C`, the Potency entry in experiment [3] and in experiment [8] was “inactive” each time. Moreover, the result in experiment [10] was inactive.

Turning to `CCCCC(CC)C(=O)OCCOCCOCCOC(=O)C(CC)CCCC` (stereo not given), the Potency result in experiment [1], in experiment [3], in experiment [5], in [7] and in experiment [8] was “inactive” throughout. The compound was classed as inactive in experiment [4] and in experiment [10].

Turning to `CC(C)n1c(/C=C/[C@@H](O)C[C@@H](O)CC(=O)O)c(-c2ccc(F)cc2)c2ccccc21`, the Potency entry in experiment [1], in experiment [3], in experiment [7], in experiment [8] and in experiment [9] was “inactive” in each case. Besides, in [2], the Potency is 15 µM (active). For the same compound, in [10], the compound was called inactive.

With `CC(=O)CCc1ccccc1`, the Potency entry in experiment [1], in experiment [3], in experiment [5], in experiment [6], in [7] and in [8] was “inactive” throughout. Further, the Potency result in [9] was “inactive”. Moreover, the compound was called inactive in [4] and in experiment [10].

Turning to `C[C@@H](O)[C@H]1C(=O)N2C(C(=O)O)=C(S[C@@H]3CN[C@H](C(=O)N(C)C)C3)[C@H](C)[C@H]12`, the Potency entry in experiment [1], in experiment [3], in experiment [5], in experiment [7], in [8] and in [9] was “inactive” each time. Further, the compound was classed as inactive in experiment [4] and in experiment [10].

Regarding `CN(C)c1ccc(C(=N)c2ccc(N(C)C)cc2)cc1`, the Potency in experiment [3] was 23.4 µM (active). The compound was called inactive in [4] and in experiment [10]. Further, the Potency entry in [8] and in experiment [9] was “inactive” in each case.

As for `ClC1=C(Cl)C(Cl)(Cl)C(Cl)=C1Cl`, the Potency entry in experiment [1], in [2], in experiment [3] and in experiment [9] was “inactive” in each case. Also, the Potency in experiment [6] is 2.2 µM (active) and 3.09 µM (active); in experiment [8], 13.8 µM (active) and 12.2 µM (active).

For the compound `CC(C)(C)C(=O)C1C(=O)c2ccccc2C1=O`, the Potency result in experiment [8] is “inactive”. In experiment [10], the result was inactive.

As for `CC#C[C@]1(O)CC[C@H]2[C@@H]3CCC4=CC(=O)CCC4=C3[C@@H](c3ccc(N(C)C)cc3)C[C@@]21C`, the Potency entry in experiment [1], in experiment [2], in experiment [3] and in experiment [8] was “inactive” throughout.

Regarding `COC(=O)c1ccccc1O`, the Potency entry in experiment [1], in experiment [2], in [3], in [7], in experiment [8] and in experiment [9] was “inactive” in each case.

For the compound `C=C1CC[C@H](O)CC1=C/C=C1\CCC[C@]2(C)[C@@H]([C@H](C)/C=C/[C@H](C)C(C)C)CC[C@@H]12`, the Potency entry in experiment [1], in experiment [2], in experiment [3], in [8] and in experiment [9] was “inactive” each time. The Potency in [7] was 13.6 µM (active) and 24.3 µM (active).
